Laboratory results reported in PubChem BioAssay (Tox21).
“And” between values parts separate entries of the source, which are not always exact repeats. Identical values can stand only once. Results filed as inconclusive are left out. Entries that show only a call come without a potency. A structure can be active in one record and inactive in another. The source made the active and inactive calls. Unless noted, calls follow the shape of the dose curve; as a rule, active = well fitted curve in the direction sought with a large enough effect in the repeat runs; inconclusive = weak or mixed curves; inactive = no such curve, though single readings can be large; an effect the other way counts as inactive or inconclusive.

What was measured:
[1] = qHTS assay to identify small molecule antagonists of the progesterone receptor (PR) signaling pathway - cell viability counter screen (AID 1346798); also: series mostly up to about 92 µM; nearly all actives have a fitted effect of over 50% in size
Summary of the method: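 Viability was determined by ATP-based luminescence (CellTiter-Glo) in PR-UAS-bla HEK293T cells cultured in 2% charcoal-stripped serum and incubated 16 hr with compounds under R5020 stimulation.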

[2] = qHTS assay to identify small molecule agonists of the progesterone receptor (PR) signaling pathway - cell viability counter screen (AID 1346799; calls by dose curve; also: nearly all actives have a fitted effect of over 45% in size)
Summary of the method: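 Viability was scored by ATP luminescence (CellTiter-Glo, 30 min, room temperature) in the same wells used for the reporter readout, after 16 hr compound exposure of PR-UAS-bla HEK293T cells.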

[3] = qHTS assay to identify small molecule antagonists of the TGF-beta/Smad signaling pathway - cell viability counter screen (AID 1346824); also: nearly all actives have a fitted effect of over 50% in size
Summary of the method: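 Cytotoxicity counter-screen run in the same wells as the beta-lactamase Smad reporter read: CellTiter-Glo luminescence after 30 min at room temperature. HEK 293T SBE-bla cells had 5 hr compound exposure at 37 C with TGF-beta1 (0.25 ng/mL stock).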

[4] = qHTS assay to identify small molecule agonists of the TGF-beta/Smad signaling pathway - cell viability counter screen (AID 1346829); also: top concentration of the series differs between compounds; nearly all actives have a fitted effect of over 45% in size
Summary of the method: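 Tox21 qHTS format: SBE-bla HEK 293T cells treated with DMSO-dissolved compounds for 5 hr; CellTiter-Glo luminescence after 30 min at room temperature.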

[5] = qHTS assay to identify small molecule agonists of the TGF-beta/Smad signaling pathway (AID 1346859; active = well fitted activation curve with a large enough effect in the signal ratio in the repeat runs, not every such curve was filed as active; the % refers to the signal ratio; also: series mostly up to about 77 µM)
Summary of the method: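 Dual-wavelength fluorescence (460/530 nm emission) quantified beta-lactamase expression under the Smad binding element in HEK 293T cells following 5 hr compound treatment at 37 C.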

[6] = Human pregnane X receptor (PXR) small molecule agonists, qHTS cell viability counter screen (AID 1346977); also: nearly all actives have a fitted effect of over 50% in size
Summary of the method: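 HepG2 cells stably carrying the PXR-Luc reporter are cultured with 5% charcoal-stripped FBS and treated with compounds for 24hr. CellTiter-Fluor is added at 23hr and fluorescence is read after 1hr.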

[7] = Caspase-3/7 induction in HepG2 cells by small molecules, qHTS assay (AID 1346978); also: nearly all actives have a fitted effect of over 15% in size
Summary of the method: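 Caspase-3/7 induction was measured by Caspase-Glo 3/7 luminescence (30 min, room temperature) after a 17 hr compound exposure of wild-type HepG2 cells seeded at 2,000 per well and pre-incubated 5 hr.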

[8] = Caspase-3/7 induction in CHO-K1 cells by small molecules, qHTS cell viability counter screen (AID 1346979); also: nearly all actives have a fitted effect of over 35% in size; also: potency is read from the fitted curve at half-maximal effect
Summary of the method: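 Seeding: 1,500 CHO-K1 cells/well. Rest: 5hr, 37C. Treatment: compounds in DMSO, 16hr. Read: CellTiter-Fluor, 1hr, fluorescence.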

[9] = Caspase-3/7 induction in CHO-K1 cells by small molecules, qHTS assay (AID 1346980); also: nearly all actives have a fitted effect of over 15% in size
Summary of the method: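 Luminescent Caspase-Glo 3/7 read (30min, room temperature) quantified apoptosis induction. Cells were wild-type CHO-K1, treated with compound for 17hr at 37 C and 5% CO2.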

[10] = Caspase-3/7 induction in HepG2 cells by small molecules, qHTS cell viability counter screen (AID 1346981); also: series mostly up to about 92 µM; nearly all actives have a fitted effect of over 30% in size
Summary of the method: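 The parent HepG2 line is plated at 2,000 cells per well and rested 5 hr before compound pinning from DMSO stocks. Following a 16-hr treatment at 37 C, a fluorogenic live-cell substrate (CellTiter-Fluor) reports viability after 1 hr.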

[11] = biological target: Nuclear receptor subfamily 1 group I member 2 (Homo sapiens) (UniProt O75469); experiment: Human pregnane X receptor (PXR) small molecule agonists, qHTS assay (AID 1346982); also: nearly all actives have a fitted effect of over 35% in size; also: potency is read from the fitted curve at half-maximal effect
Summary of the method: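 After plating in 5% charcoal-stripped FBS and a 5 hr rest, PXR-Luc HepG2 cells received compounds in DMSO. Following 24 hr at 37 C, ONE-Glo was added and light output read.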

[12] = biological target: Cytochrome P450 2D6 (Homo sapiens) (UniProt P10635); experiment: Cytochrome P450 Family 2 Subfamily D Member 6 (CYP2D6) small molecule antagonists: luciferase reporter qHTS assay (AID 1671196); also: nearly all actives have a fitted effect of over 50% in size; also: potency is read from the fitted curve at half-maximal effect
Summary of the method: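 Quantitative HTS of Tox21 chemicals against CYP2D6 using a luminescent proluciferin substrate. After NADPH addition, 1 h room-temperature reaction; luminescence recorded 20 min post detection reagent.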

[13] = biological target: Cytochrome P450 2C19 (Homo sapiens) (UniProt P33261); experiment: Cytochrome P450 Family 2 Subfamily C Member 19 (CYP2C19) small molecule antagonists: luciferase reporter qHTS assay (AID 1671197); also: nearly all actives have a fitted effect of over 65% in size; also: potency is read from the fitted curve at half-maximal effect
Summary of the method: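 Relative luminescence units recorded 20 min after the detection reagent stopped a 1 h, 37C CYP2C19 reaction on proluciferin substrate, which was started by NADPH regeneration following 10 min room-temperature compound preincubation; ketoconazole positive control.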

[14] = biological target: Cytochrome P450 2C9 (Homo sapiens) (UniProt P11712); experiment: Cytochrome P450 Family 2 Subfamily C Member 9 (CYP2C9) small molecule antagonists: luciferase reporter qHTS assay (AID 1671198); also: nearly all actives have a fitted effect of over 50% in size; also: potency is read from the fitted curve at half-maximal effect
Summary of the method: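 Enzyme-substrate mix preincubated with compound 10 min at room temperature; reaction started with NADPH regeneration solution, 1 h 37C. Luminescent luciferin product read after 20 min detection reagent.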

[15] = biological target: Cytochrome P450 1A2 (Homo sapiens) (UniProt P05177); experiment: Cytochrome P450 Family 1 Subfamily A Member 2 (CYP1A2) small molecule antagonists: luciferase reporter qHTS assay (AID 1671199); also: nearly all actives have a fitted effect of over 50% in size; also: potency is read from the fitted curve at half-maximal effect
Summary of the method: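 Quantitative high-throughput format using the P450-Glo CYP1A2 system. Reaction initiated by NADPH regeneration solution, 1 h at room temperature, then stopped with detection reagent; luminescence measured 20 min later.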

[16] = biological target: Voltage-gated inwardly rectifying potassium channel KCNH2 (Homo sapiens) (UniProt Q12809); experiment: Human Ether-a-go-go-Related Gene (hERG) channel small molecule antagonists: fluorescence cell-based qHTS assay (AID 1671200)
Summary of the method: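 First, 1000 cells per well are seeded and cultured overnight at 37 C. Next, FluxOR II dye is loaded for 1 h at room temperature, protected from light. After 10 more minutes, stimulus is added and fluorescence is read.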

[17] = biological target: Nuclear receptor subfamily 1 group I member 2 (Rattus norvegicus) (UniProt Q9R1A7); experiment: Rat pregnane X receptor (rPXR) activation by small molecules, qHTS assay (AID 1346983); conditions: rPXR luciferase reporter cells, One-Glo luminescence, 24 h; max activation: stronger effect = higher value; also: nearly all actives have a fitted effect of over 20% in size
Summary of the method: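 Luminescent readout (One-Glo luciferase, 30 min room temperature) followed 24 hr compound treatment at 37 C of rPXR cells plated 2,000 per well and preincubated 5hr; qHTS format with compounds delivered in DMSO.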

[18] = biological target: Nuclear receptor subfamily 1 group I member 2 (Homo sapiens) (UniProt O75469); experiment: Human pregnane X receptor (PXR) activation by small molecules, qHTS assay (AID 1346985); also: nearly all actives have a fitted effect of over 40% in size
Summary of the method: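 DPX-2 cells (HepG2 co-transfected with a PXR response element and a CYP3A4-promoter luciferase construct) were seeded at 2,000 per well, rested 5 hr at 37C, then exposed to DMSO-dissolved compounds for 24 hr. Activation was read as luciferase luminescence.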

[19] = biological target: Thyrotropin-releasing hormone receptor (Homo sapiens) (UniProt P34981); experiment: qHTS assay to identify small molecule antagonists of the thyrotropin-releasing hormone receptor (TRHR) signaling pathway (AID 1346877; active = well fitted inhibition curve with a large enough effect in the repeat runs, not every such curve was filed as active; also: series mostly up to about 51 µM)
Summary of the method: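 Human TRHR in HEK293 cells; inhibition of the intracellular calcium rise triggered by 1 nM TRH was followed by fluorescence over 3 min. Compounds were run at 15 concentrations, three replicates each.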

[20] = biological target: Thyrotropin-releasing hormone receptor (Homo sapiens) (UniProt P34981); experiment: qHTS assay to identify small molecule agonists of the thyrotropin-releasing hormone receptor (TRHR) signaling pathway (AID 1346891; calls by dose curve;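 also: HEK293 cells expressing TRHR with calcium dye readout; series mostly up to about 58 µM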)
Summary of the method: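 Kinetic fluorescence (3 min, 1 s intervals) reported intracellular calcium after compound transfer onto TRHR-Hek293 cells pre-loaded with dye for 2 h at 37 °C.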

Cytochrome P450 1A2 (Homo sapiens), sequence (P05177 whole entry, looked up): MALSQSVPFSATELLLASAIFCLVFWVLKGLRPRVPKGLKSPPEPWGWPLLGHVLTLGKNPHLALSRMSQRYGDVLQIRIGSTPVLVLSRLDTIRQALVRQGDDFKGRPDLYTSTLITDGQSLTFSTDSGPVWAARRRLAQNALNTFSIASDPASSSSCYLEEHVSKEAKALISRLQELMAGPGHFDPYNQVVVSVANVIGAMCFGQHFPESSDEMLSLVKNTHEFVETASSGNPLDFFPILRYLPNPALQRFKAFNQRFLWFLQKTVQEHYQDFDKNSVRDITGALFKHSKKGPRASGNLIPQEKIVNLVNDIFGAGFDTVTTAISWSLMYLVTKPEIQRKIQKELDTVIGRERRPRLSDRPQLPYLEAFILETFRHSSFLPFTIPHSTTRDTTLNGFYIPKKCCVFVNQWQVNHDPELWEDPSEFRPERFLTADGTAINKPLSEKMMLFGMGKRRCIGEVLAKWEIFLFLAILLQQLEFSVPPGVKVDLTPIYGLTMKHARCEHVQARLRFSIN
Cytochrome P450 2C9 (Homo sapiens), sequence (P11712 whole entry, looked up): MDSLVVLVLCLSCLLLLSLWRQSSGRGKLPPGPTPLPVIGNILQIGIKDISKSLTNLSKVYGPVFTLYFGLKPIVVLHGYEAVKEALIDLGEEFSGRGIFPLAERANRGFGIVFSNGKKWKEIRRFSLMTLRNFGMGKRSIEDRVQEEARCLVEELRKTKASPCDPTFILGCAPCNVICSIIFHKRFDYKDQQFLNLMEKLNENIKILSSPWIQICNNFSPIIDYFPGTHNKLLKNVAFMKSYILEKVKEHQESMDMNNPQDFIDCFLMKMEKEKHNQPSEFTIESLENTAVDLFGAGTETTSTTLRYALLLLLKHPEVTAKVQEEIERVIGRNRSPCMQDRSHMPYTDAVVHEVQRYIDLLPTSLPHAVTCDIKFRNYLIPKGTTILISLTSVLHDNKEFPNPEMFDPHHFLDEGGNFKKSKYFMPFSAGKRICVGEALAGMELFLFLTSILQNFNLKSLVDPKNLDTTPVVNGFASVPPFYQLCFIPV
Cytochrome P450 2C19 (Homo sapiens), sequence (P33261 whole entry, looked up): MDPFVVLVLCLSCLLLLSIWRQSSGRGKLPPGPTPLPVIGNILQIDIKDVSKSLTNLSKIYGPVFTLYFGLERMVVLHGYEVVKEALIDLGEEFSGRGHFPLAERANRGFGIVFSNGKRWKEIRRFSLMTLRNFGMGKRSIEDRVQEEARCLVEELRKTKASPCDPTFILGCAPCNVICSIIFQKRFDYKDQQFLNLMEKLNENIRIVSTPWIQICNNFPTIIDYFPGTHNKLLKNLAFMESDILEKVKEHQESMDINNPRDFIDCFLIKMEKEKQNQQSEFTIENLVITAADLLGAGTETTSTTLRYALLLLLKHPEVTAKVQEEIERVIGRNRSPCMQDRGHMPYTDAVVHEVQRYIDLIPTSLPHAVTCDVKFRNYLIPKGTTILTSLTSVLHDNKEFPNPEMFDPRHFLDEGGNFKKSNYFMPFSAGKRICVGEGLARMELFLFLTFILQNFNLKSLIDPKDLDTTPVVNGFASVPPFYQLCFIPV
Voltage-gated inwardly rectifying potassium channel KCNH2 (Homo sapiens), sequence (Q12809 whole entry, looked up): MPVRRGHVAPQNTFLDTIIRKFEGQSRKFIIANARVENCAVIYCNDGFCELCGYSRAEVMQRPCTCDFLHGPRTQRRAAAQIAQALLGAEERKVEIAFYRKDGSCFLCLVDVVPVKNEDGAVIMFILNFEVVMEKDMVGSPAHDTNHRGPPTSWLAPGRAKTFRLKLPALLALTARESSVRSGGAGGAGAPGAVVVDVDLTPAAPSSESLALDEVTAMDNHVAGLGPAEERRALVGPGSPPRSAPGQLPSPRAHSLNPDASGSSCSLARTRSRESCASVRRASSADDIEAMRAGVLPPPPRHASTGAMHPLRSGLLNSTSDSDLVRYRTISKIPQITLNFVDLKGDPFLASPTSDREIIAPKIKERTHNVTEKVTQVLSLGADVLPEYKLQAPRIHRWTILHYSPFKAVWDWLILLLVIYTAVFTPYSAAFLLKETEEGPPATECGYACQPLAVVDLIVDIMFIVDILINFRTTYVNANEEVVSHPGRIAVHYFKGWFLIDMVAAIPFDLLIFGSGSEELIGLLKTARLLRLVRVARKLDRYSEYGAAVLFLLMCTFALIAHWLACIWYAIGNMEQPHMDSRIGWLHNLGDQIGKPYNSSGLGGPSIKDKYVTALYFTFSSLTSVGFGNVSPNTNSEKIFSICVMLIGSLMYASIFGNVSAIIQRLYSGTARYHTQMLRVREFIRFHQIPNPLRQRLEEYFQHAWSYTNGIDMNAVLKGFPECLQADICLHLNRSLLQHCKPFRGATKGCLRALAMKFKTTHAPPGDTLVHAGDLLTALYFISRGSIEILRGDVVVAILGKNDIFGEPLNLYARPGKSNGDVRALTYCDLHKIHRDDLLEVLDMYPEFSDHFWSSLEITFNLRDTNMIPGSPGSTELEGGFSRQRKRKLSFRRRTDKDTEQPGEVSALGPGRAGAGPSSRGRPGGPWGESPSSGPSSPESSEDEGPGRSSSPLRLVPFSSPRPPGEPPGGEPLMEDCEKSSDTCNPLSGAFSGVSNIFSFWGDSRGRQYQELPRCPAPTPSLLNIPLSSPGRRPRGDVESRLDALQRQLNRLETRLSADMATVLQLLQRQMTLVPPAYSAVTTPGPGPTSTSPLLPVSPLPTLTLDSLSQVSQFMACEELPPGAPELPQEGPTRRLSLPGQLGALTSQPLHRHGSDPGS
Nuclear receptor subfamily 1 group I member 2 (Homo sapiens), sequence (O75469 whole entry, looked up): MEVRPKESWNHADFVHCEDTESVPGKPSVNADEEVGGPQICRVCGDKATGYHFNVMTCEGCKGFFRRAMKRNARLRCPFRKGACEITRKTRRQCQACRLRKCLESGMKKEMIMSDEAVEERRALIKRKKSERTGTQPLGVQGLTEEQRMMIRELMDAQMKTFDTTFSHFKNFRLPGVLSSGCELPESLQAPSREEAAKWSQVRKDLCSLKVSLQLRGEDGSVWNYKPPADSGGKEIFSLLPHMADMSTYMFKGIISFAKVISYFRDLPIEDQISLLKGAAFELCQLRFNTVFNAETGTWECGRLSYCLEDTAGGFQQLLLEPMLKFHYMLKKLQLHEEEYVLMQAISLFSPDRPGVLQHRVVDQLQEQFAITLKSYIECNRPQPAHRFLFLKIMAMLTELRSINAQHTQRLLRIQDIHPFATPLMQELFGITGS
Thyrotropin-releasing hormone receptor (Homo sapiens), sequence (P34981 whole entry, looked up): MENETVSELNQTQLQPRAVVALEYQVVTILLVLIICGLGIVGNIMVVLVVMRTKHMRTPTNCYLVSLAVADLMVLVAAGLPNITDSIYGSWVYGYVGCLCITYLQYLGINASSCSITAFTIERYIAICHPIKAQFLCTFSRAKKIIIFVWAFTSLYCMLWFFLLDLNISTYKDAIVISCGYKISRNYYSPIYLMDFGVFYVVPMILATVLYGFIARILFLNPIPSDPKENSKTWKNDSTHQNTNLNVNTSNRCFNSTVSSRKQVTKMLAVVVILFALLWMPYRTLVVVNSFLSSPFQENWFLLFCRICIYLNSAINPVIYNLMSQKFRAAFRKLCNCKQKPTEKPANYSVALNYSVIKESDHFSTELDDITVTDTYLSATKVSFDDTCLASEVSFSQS
Cytochrome P450 2D6 (Homo sapiens), sequence (P10635 whole entry, looked up): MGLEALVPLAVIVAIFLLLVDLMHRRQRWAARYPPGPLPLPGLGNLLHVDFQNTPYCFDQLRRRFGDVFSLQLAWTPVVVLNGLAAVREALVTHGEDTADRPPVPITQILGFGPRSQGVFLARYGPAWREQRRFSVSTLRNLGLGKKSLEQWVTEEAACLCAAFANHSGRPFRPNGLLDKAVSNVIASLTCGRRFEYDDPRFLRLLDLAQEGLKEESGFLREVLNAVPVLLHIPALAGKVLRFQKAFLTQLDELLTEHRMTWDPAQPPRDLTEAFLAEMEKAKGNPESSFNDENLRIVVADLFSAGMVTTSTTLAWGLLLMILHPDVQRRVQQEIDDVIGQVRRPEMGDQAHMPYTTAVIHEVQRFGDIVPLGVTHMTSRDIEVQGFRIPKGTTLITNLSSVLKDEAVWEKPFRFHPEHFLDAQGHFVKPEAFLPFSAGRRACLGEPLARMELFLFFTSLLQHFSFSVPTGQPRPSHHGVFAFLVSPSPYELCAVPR
Nuclear receptor subfamily 1 group I member 2 (Rattus norvegicus), sequence (Q9R1A7 whole entry, looked up): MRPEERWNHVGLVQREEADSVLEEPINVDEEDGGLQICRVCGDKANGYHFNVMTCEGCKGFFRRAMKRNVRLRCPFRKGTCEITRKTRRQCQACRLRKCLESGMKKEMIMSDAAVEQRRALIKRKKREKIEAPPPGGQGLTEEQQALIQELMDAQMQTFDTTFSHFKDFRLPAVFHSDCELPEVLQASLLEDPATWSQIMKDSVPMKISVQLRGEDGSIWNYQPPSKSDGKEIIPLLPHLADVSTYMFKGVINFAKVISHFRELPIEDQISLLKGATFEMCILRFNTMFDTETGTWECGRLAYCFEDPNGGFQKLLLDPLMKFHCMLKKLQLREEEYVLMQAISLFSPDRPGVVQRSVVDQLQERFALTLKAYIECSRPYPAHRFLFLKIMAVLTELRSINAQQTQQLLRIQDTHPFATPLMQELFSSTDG

Row | SMILES | Potency [1] | Potency [2] | Potency [3] | Potency [4] | outcome [5] | Potency [6] | Potency [7] | Potency [8] | outcome [9] | Potency [10] | Potency [11] | Potency [12] | Potency [13] | Potency [14] | Potency [15] | outcome [16] | max activation [17] | Potency [18] | Potency [19] | outcome [20]
1 | CN(C)CCOCCN(C)C | inactive | inactive | inactive | inactive | inactive | inactive | inactive | inactive | inactive | inactive | inactive | inactive | inactive | inactive | inactive | inactive |  |  |  | 
2 | C#C[C@]1(O)CC[C@H]2[C@@H]3CCC4=CC(=O)CC[C@@H]4[C@H]3CC[C@@]21C | inactive | inactive | inactive | inactive | inactive | inactive | inactive | 61.1 µM (active) | inactive | inactive | 48.6 µM (active) | inactive | 5.03 µM (active) and 4.36 µM (active) |  | inactive | inactive | -1% (inactive) | inactive |  | 
3 | c1c[nH]cn1 | inactive | inactive | inactive | inactive | inactive | inactive | inactive | inactive |  | inactive | inactive |  | 84.4 µM (active) |  | inactive | inactive |  |  | inactive | inactive
4 | Cc1cc(C)c(C)cc1C | inactive | inactive |  | inactive | inactive | inactive | inactive | inactive | inactive | inactive | inactive | inactive | inactive | inactive | inactive | inactive |  |  | inactive | inactive
5 | CCOC(=O)NNc1nncc2ccccc12 | inactive | inactive | inactive | inactive | inactive | inactive | inactive | inactive |  | inactive | inactive | 35.6 µM (active) | inactive |  | 20 µM (active) | inactive |  |  |  | 
6 | COc1ccc(NC(C)=O)cc1N | inactive | inactive | inactive | inactive | inactive | inactive | inactive | inactive |  | inactive |  | inactive | 39.8 µM (active) and 39.9 µM (active) |  | 17.8 µM (active) and 25.2 µM (active) | inactive |  |  | inactive | inactive
7 | CCN(CC)c1ccc(C(=O)c2ccccc2C(=O)O)c(O)c1 | inactive | inactive | inactive | inactive |  | inactive | inactive |  |  | inactive | 27.4 µM (active) and 19.3 µM (active) | inactive | 71.3 µM (active) and inactive | 35.7 µM (active) and 31.7 µM (active) | inactive | inactive |  |  | inactive | inactive
8 | C=C(C)C(=O)OCCOCCOCCOC(=O)C(=C)C | inactive | inactive |  | inactive | inactive | inactive | inactive | inactive | inactive | inactive | inactive | 20 µM (active) and inactive | 22.5 µM (active) and 31.7 µM (active) | 40 µM (active) | 40 µM (active) and 28.3 µM (active) | inactive |  |  | inactive | inactive
9 | OCCOCCOCCO | inactive | inactive |  | inactive | inactive | inactive | inactive | inactive | inactive | inactive | 63.4 µM (active) and inactive | inactive | inactive |  | inactive | inactive | -2.18% (inactive) | inactive | inactive | inactive
10 | O=C(O)CCCC[C@@H]1SC[C@@H]2NC(=O)N[C@@H]21 | inactive | inactive | inactive | inactive | inactive | inactive | inactive | inactive | inactive | inactive | inactive | inactive | inactive |  | inactive | inactive |  |  |  | 
11 | CCCC(C)=O | inactive | inactive |  | inactive | inactive | inactive | inactive | inactive | inactive | inactive | inactive | inactive | inactive |  | inactive | inactive |  |  | inactive | inactive
12 | CCCCCCCCCC | inactive | inactive | inactive | inactive | inactive | inactive | inactive | inactive |  | inactive | inactive | inactive | inactive and 71 µM (active) | inactive and 79.6 µM (active) | inactive | inactive |  |  |  | 
13 | O=C(O)CCCCCCCCCCC(=O)O | inactive | inactive | inactive | inactive | inactive | inactive | inactive | inactive | inactive | inactive | inactive | 35.9 µM (active) and 39.9 µM (active) | 32 µM (active) and 31.7 µM (active) |  | inactive | inactive |  |  |  | 
14 | CCCCN(CCCC)CCCC | inactive | inactive |  | inactive | inactive | inactive | inactive | inactive | inactive | inactive | inactive | inactive |  |  | 35.5 µM (active) and inactive | inactive |  |  | inactive | inactive
